CHO-K1 Ca antag – counter-screen for M1 antagonists: effect in parental CHO-K1 cells | ATP-induced calcium, Fluo-8 fluorescence | inhibition, % at 3 µM | hit rate 0.6% among 360,000 | AID 602250;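 active means inhibition above a per-plate cutoff, the plate's mean sample inhibition plus 3 SD, cut at about 24% in these data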
M1 ag – human M1 muscarinic receptor agonists, primary screen, Fluo-8 calcium fluorescence, CHO-K1 cells, HTS. hit rate 0.33% among 360,000. Muscarinic acetylcholine receptor M1 (Homo sapiens), P11229. CHO-K1 hM1, agonist mode; 0% DMSO, 100% acetylcholine EC100. activation, % at 3 µM. AID 588814, 2011;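 active means activation above the run's mean compound activation plus 3 SD, cut at about 16% in these data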;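 further: peak over basal fluorescence ratio within a 140 s kinetic read after compound addition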
Target sequence (P11229 whole entry, looked up): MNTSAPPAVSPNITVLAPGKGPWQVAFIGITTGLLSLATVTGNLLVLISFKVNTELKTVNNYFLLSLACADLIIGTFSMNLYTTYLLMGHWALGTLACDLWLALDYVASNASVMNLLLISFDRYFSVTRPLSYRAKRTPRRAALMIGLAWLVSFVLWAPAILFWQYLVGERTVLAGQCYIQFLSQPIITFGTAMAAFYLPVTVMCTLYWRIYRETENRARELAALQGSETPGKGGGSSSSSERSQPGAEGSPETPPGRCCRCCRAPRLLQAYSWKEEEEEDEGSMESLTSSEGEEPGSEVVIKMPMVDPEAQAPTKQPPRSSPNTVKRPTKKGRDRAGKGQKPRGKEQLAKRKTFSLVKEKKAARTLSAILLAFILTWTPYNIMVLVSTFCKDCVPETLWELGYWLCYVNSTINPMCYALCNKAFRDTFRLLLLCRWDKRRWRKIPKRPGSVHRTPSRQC
CHO-K1 Ca ag – counter-screen for M1 agonists: effect in parental CHO-K1 cells. hit rate 0.48% among 360,000. Fluo-8 calcium fluorescence; scaled to maximal ATP response, vehicle zero. activation, % at 3 µM; in the data active means activation above about 15%;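 further: untransfected CHO-K1 host cells lacking M1 receptor as counterscreen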
M1 antag – human M1 muscarinic receptor antagonists, primary screen, CHO-K1 cells, Fluo-8 calcium fluorescence, 1536-well. CHO-K1 hM1, ACh EC80 antagonist. hit rate 1.3% among 360,000. inhibition, % at 3 µM;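 active means percent inhibition above its own plate's cutoff, namely the mean of that plate's compound wells plus 3 SD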;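 further: peak over basal fluorescence ratio during 140 s after agonist addition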
M1 PAM parental – nonselective calcium activators in parental CHO-K1 cells, primary screen, counter-screen for M1 PAM project, cell-based, Fluo-8 calcium fluorescence, full deck, 1536-well; ATP EC20; 0% at ATP EC20, 100% at ATP max; activation, % at 3 µM; hit rate 0.02% among 360,000;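 active means activation above the run cutoff, the mean activation of all test compounds plus 3 SD, cut at about 40% in these data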;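 further: peak over basal fluorescence ratio in a 140 s read after ATP addition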
M1 PAM – human M1 muscarinic receptor positive allosteric modulators, primary screen, CHO-K1 cells, Fluo-8 calcium fluorescence, 1536-well | Muscarinic acetylcholine receptor M1 (Homo sapiens), P11229 | CHO-K1 hM1, ACh EC20; 0% = ACh EC20, 100% = maximal ACh | activation, % at 3 µM | hit rate 0.088% among 360,000 | AID 588819, 2011; in the data active means activation above about 19%, passing the limit was not always enough
Each line names hits and unclear results; the compound was inactive in the other large screens. Most compounds without a hit are left out; they make up all but 2.3% or so of the library.

Cc1ccc(C(=O)NNC(=S)NC(=O)c2ccco2)cc1	M1 ag 30, CHO-K1 Ca ag 21
CC(=O)N1CCN(c2ccccc2NC(=O)c2ccc(C#N)cc2F)CC1	none
O=C(c1cn(-c2ccccc2)nc1-c1ccc(F)cc1)N1CCOCC1	none
COC(=O)C1=C(N)Oc2cc(C)n(Cc3cccnc3)c(=O)c2C1c1ccccc1OC (centres undefined)	CHO-K1 Ca antag 26
O=C(Nc1ccccc1)Nc1cccc(Cl)c1	none
CC(=O)Nc1ccc(S(=O)(=O)Nc2ccccc2N2CCOCC2)cc1Cl	none
CC(Oc1ccccc1)C(=O)N1CCN(c2ncccn2)CC1 (centres undefined)	none
Cc1cc(NC(=O)COC(=O)C2CC(=O)N(c3cccc(Cl)c3)C2)no1 (centres undefined)	M1 PAM 31
CN(Cc1ccccc1)CC1CCCN(CCc2ccccc2F)C1 (centres undefined)	none
CCOC(=O)c1sc2nc(Cc3ccc(Cl)cc3)[nH]c(=S)c2c1C	none
CCCC(=O)Nc1ccc(C(=O)N2CCCC2)cc1	CHO-K1 Ca antag 24
Cc1ccc(S(=O)(=O)N2C[C@H]3C(=O)C[C@@H](c4ccc(Cl)cc4)N(S(=O)(=O)c4ccc(C)cc4)[C@H]3C[C@H]2c2cccc3ccccc23)cc1	CHO-K1 Ca antag 29.8
CCOC(=O)C1(CCOc2ccccc2)CCN(Cc2ccc(C(=O)OC)cc2)CC1	M1 antag 42
COCCCNc1ncnc2sc3c(c12)CCC(C)C3 (centres undefined)	CHO-K1 Ca antag 30
CN1CCN(c2ccc(Cl)cc2NC(=O)CN2C(=O)NC(C)(c3ccccc3)C2=O)CC1 (centres undefined)	none
COC(=O)Nc1ccc(S(=O)(=O)N2CCCC(C(=O)N3CCOCC3)C2)cc1 (centres undefined)	none
CCC(c1nnnn1-c1ccc2c(c1)OCCO2)N1CCN(C/C=C/c2ccccc2)CC1 (centres undefined)	none
CCOC(=O)c1c(C)[nH]c(C(=O)COC(=O)c2ccccc2NC(=O)c2ccco2)c1C	CHO-K1 Ca antag 32.2
COc1ccccc1C(=O)N1CCN(C(=O)[C@H]2O[C@@H](n3ccc(N)nc3=O)[C@H](O)[C@@H]2O)CC1	none
CCCN(CCC)S(=O)(=O)c1ccc(C(=O)Nc2c(C)n(C)n(-c3ccccc3)c2=O)cc1	M1 antag 39
Cc1cccc(C)c1NC(=O)COC(=O)c1c2c(nc3ccccc13)/C(=C\c1ccc3c(c1)OCO3)CCC2	CHO-K1 Ca antag 27.6, M1 ag 41.7, CHO-K1 Ca ag 41.0
c1ccc(CNc2nc(NCCOc3ccccc3)c3sccc3n2)cc1	CHO-K1 Ca antag 28, M1 ag 19, CHO-K1 Ca ag 35, M1 antag 43
C/C(=N/OCO/N=C(/C)c1ccc(F)cc1)c1ccc(F)cc1	none
COc1ccc(Oc2c(C)oc3c(CN(C)C)c(O)ccc3c2=O)cc1	M1 antag 32.0
CCOC(=O)c1[nH]c2ccc(C)cc2c1N	none
COc1cccc(CNS(=O)(=O)c2c(C(=O)N3CCCCCC3)c(C)n(C)c2C)c1	none
COc1cc(-c2cc3nc(NCc4ccco4)ccn3n2)cc(OC)c1OC	CHO-K1 Ca antag 31.6
Cc1ccc(S(=O)(=O)Nc2ccc(NC(=O)c3cccnc3)cc2)cc1	none
CC(C)c1ccc2c(c1)C1(NN=C(c3ccccc3)S1)C(=O)N2 (centres undefined)	M1 antag 30.4
